Screens (PubChem BioAssay)
Dicer processing – human Dicer pre-microRNA cleavage inhibition; Q9UPY3; cat-ELCCA pre-miR-21 Dicer processing, chemiluminescence; active compounds read high; z-score at 25 µM; 6% of 47,000 active; AID 1347074; in the data active means z-score above about 3, passing the limit was not always enough;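 further: higher signal means more uncleaved substrate so more Dicer inhibition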
Hits are given with their value; - = inactive. The sample as a whole holds a higher share of hits than the screen did.

SMILES	Dicer processing
COc1ccc(S(=O)(=O)N2CCN(Cc3ccc4c(c3)OCO4)CC2)cc1	-
CCSCCOC(=O)C1=C(C)NC2=C(C(=O)CCC2)C1c1ccc(OC)c(OC)c1 (stereo not drawn)	4.8
O=C1c2cccc3c(Sc4ccccc4)ccc(c23)C(=O)N1NCCO	3.25
S=c1[nH]nc(Nc2ccc(Br)cc2Cl)s1	-
CCc1ccc2nc(Nc3nc(CSc4nnc(C)s4)cc(=O)[nH]3)nc(C)c2c1	3.1
O=C(CSc1nc2ccccc2nc1N1CCOCC1)N1CCN(c2ccccc2)CC1	-
O=C(Oc1ccc2c(=O)c(Oc3ccccc3Br)coc2c1)c1ccco1	-
COc1ccc(-n2c(-c3cc(-c4ccccc4)sc3N)n[nH]c2=S)cc1	5.4
FC(F)(F)c1cnc(SCc2c(Cl)cccc2Cl)c(Cl)c1	-
O=C(NNc1c(Cl)cccc1Cl)c1ccc(F)cc1F	-
O=c1[nH]c(NCc2ccccc2)nc2sc3c(c12)CCCC3	-
Cc1cc(C)c(C#N)c(Nc2ccc(F)cc2)n1	-
O=C(N/N=C/c1c(Cl)cccc1Cl)c1nc(COc2ccccc2Cl)no1	-
Cc1cc(NC(=O)CSc2n[nH]c(=O)n2-c2ccc3c(c2)OCCO3)n(-c2ccccc2)n1	-
Cn1ncc2c(N/N=C/c3ccccc3)ncnc21	-
CSc1nc(NC(=O)C(C)C)c(C#N)n1Cc1ccco1	-
Cc1[nH]c2ccccc2c1C(=O)CN1CCN(Cc2ccc3c(c2)OCO3)CC1	3.3
CN(C)c1nc(OCCNS(=O)(=O)c2ccccc2)nc(N(C)C)n1	-
Cc1[nH]c2[nH]n(-c3ccccc3)c(=O)c2c(=O)c1CCC(C)C	-
O=C1C2ON(c3ccccc3)C(c3cccnc3)C2C(=O)N1c1ccc(F)cc1 (stereo not drawn)	-
CCOc1cc(CNc2ncc(-c3ccc(Br)cc3)n2C)ccc1O	3.42
Cc1c(NC(=O)/C=N/O)c(=O)n(-c2ccccc2)n1C	-
CCSCCOC(=O)C1=C(C)NC2=C(C(=O)CC(c3cccs3)C2)C1c1ccc(F)cc1 (stereo not drawn)	-
COC(=O)c1c(NC(=O)CCCC(=O)O)sc2c1CCC(C)C2 (stereo not drawn)	-
COC(=O)Nc1cc(C)n(-c2ccccc2)n1	-
SMILES	Dicer processing
C#CCOC(=O)Nc1ccc(OC)nc1	-
O=C(O)c1cccc(N2C(=O)C3C4c5ccccc5C(c5ccccc54)C3C2=O)c1 (stereo not drawn)	-
CCOC(=O)NC(Nc1ccccc1)(C(=O)OCC)C(F)(F)F (stereo not drawn)	-
CCOC(=O)C1=C(C)NC2=C(C(=O)CC(c3ccc(Cl)cc3)C2)C1c1ccc(OCC)cc1 (stereo not drawn)	3.4
O=C1CC(c2ccco2)CC2=C1C(c1cccs1)N(C(=O)c1ccccc1)c1ccccc1N2 (stereo not drawn)	-
COc1ccc(-c2[nH]c(SC)nc(=S)c2C#N)cc1	-
COc1cccc(OC)c1CN(C)C(=O)c1cnc(OCc2ccccc2)cc1C(F)(F)F	-
CCCCOC(=O)C1=C(C)NC2=C(C(=O)CCC2)C1c1ccccc1OC(C)C (stereo not drawn)	-
Cc1cccc(C)c1N=C(N)N=C(N)N	-
N=c1scc(-c2ccccc2)n1-c1ccc(Cl)cc1Cl	-
Cc1ccc(CNc2ncc(-c3ccc(F)cc3)n2C)cc1	-
O=C1CSC(=O)N1C(c1ccccc1)(c1ccccc1)c1ccccc1	4.5
CCCCC(C(=O)OC)N1C(=O)C2C3c4ccccc4C(c4ccccc43)C2C1=O (stereo not drawn)	-
COc1ccc(-c2cc3ccccc3c(=O)o2)cc1	-
CC(C)CNC(=S)NC(=O)c1csc([N+](=O)[O-])c1	-
O=c1[nH]c(=O)n(-c2ccccc2)c2c1CN(C1CCCCC1)CN2	-
CCOc1ccc2nc(C)cc(Nc3ccc(N(C)C)cc3)c2c1	4.5
Cn1c(NCc2ccco2)nc2c1c(=O)n(CCc1ccccc1)c(=O)n2C	-
Cc1nc2c(C)cccc2c2c1CCN2c1ccccc1F	3.21
CCOc1ccc(C2C(C(=O)OC)=C(C)NC3=C2C(=O)CC(c2ccc(OC)c(OC)c2)C3)cc1 (stereo not drawn)	3.2
CCOc1ccc(NC2CC(=O)N(c3ccc(OC)cc3OC)C2=O)cc1 (stereo not drawn)	-
CSc1ccccc1Cn1c(=O)c2[nH]cnc2n(-c2ccccc2C)c1=O	-
CCOC(=O)Cc1cnc(N/N=C2\CCCc3cc(OC)ccc32)s1	-
Cc1nn(-c2ccccc2)c2c1C1(C)CC(C)(O2)c2c(C)nn(-c3ccccc3)c2O1	-
COc1ccc2[nH]c(=O)c(-c3ccccc3)c(O)c2c1	-
SMILES	Dicer processing
COc1cccc2c1OC(c1ccncc1)N1N=C(c3cc(Cl)ccc3O)CC21 (stereo not drawn)	-
CC1=CS(=O)(=O)c2ccc(Cl)cc21	4.3
Cc1nn(C(=O)c2ccc(C(F)(F)F)cc2)c(C)c1Oc1ccc(Cl)cc1	-
CCOc1c(Nc2cccc(OC)c2)c(=O)c1=O	-
Cn1ncc(C(=O)O/N=C/c2ccc(OC(F)(F)F)cc2)c1-n1cccc1	-
CCS(=O)(=O)Nc1c(C)n(C)n(-c2ccccc2)c1=O	-
CSc1nc(-c2ccccc2)nc(Sc2cccc(C(F)(F)F)c2)c1C#N	26.3
C#CC(O)(c1ccccc1)c1ccccc1	-
CCOC(=O)CN(C(=O)COc1nc(-c2ccccc2)cc(C)c1C#N)c1ccc(C)cc1	-
COC(=O)C1=C(C)N(c2ccc(F)cc2)CC1=O	3.2
CN(C)CCN1C(=O)C(=O)/C(=C(/O)c2ccc(S(=O)(=O)N(C)C)cc2)C1c1ccccc1F (stereo not drawn)	-
C=CCSc1nnc2c3sc4nc(N5CCOCC5)c5c(c4c3ncn12)CC(C)(C)OC5	-
O=c1oc(/C=C/c2ccco2)nc2ccccc12	17.7
O=c1c2ccccc2cnn1Cc1nc2c3c(ncn2n1)CCC3	-
O=C(CC(Sc1ccc(Cl)cc1Cl)c1ccccc1)c1ccc(F)cc1 (stereo not drawn)	-
Cc1ccc2cccc(OS(=O)(=O)c3ccc(F)cc3F)c2n1	-
O=C1OC(c2cccnc2Sc2ccc(Cl)cc2)=N/C1=C\c1ccc(C(F)(F)F)cc1	-
CC(=O)OC[C@H]1O[C@@H](c2nn[nH]n2)[C@H](OC(C)=O)[C@@H](OC(C)=O)[C@@H]1OC(C)=O	-
Cn1c(-c2ccccc2)cnc1NCc1cccc(Br)c1	4.4
CN1C(=O)c2cccc3c(S(=O)(=O)Nc4ccc(C(=O)O)c(O)c4)ccc1c23	-
COC(=O)c1cc(OCC(F)(F)F)ccc1OCC(F)(F)F	-
CSC(=NC12CC3CC(CC(C3)C1)C2)NN	-
COC(=O)c1sc(Br)c(Br)c1OC(=O)c1ccc(C(C)(C)C)cc1	-
Cc1ccc(C(=O)CC2(O)C(=O)N(C(C)C)c3ccccc32)cc1 (stereo not drawn)	-
O=C1CC(c2cccs2)CC2=C1C(c1ccc(Cl)cc1)Nc1ccccc1N2 (stereo not drawn)	-
SMILES	Dicer processing
COC(=O)c1cc(OC)c(OC)cc1NS(=O)(=O)c1c(Cl)cc(Cl)cc1Cl	-
Cn1c(=O)c2c(O)c(C=Nc3cc(Cl)cc(Cl)c3)c(=O)n(-c3ccccc3)c2n(C)c1=O	-
N#Cc1ccc(CSc2ccccc2NC2OC(=O)c3ccccc32)cc1 (stereo not drawn)	-
O=C(NCc1ccc2c(c1)OCO2)N1CCOCC1	-
COC(=O)CSc1nc(NC(C)=O)nc(C)c1Br	3.1
CCOC(=O)NC(=S)NCCc1c[nH]c2ccccc12	-
O=C(CC(C(=O)O)C1CCCO1)NC1CCCCC1 (stereo not drawn)	-
